PubChem BioAssay AID2783 (National Center for Advancing Translational Sciences (NCATS), 2010)
Results filed as inconclusive are left out. Calls of active or inactive are those of the source. The call rests on the fitted dose curve; in most records, active means well fitted inhibition curve with a large enough effect in the polarisation, with a control signal flat (not every such curve was filed as active); inconclusive means small, poorly fitted or top-dose-only effect, or effect the other way, or a change in a side signal; inactive means no such curve, though single readings can be large or run the other way; the % refers to the polarisation. Where a SMILES comes first, the peptide text is derived from it. Bridges are numbered along the chain shown (N, C = ends). [ ]: non-standard residue; d: D form. The star is where a group is joined. ξ: configuration not given here. Octanoyl(6-Me) = CCC(C)CCCCC(=O)*; ξThr(3R) = C[C@@H](O)C(N)C(=O)O; dDab = NCC[C@@H](N)C(=O)O; Dab = NCC[CH](N)C(=O)O

These compounds were tested against Histone-lysine N-methyltransferase 2A (Homo sapiens) (UniProt Q03164) (assay: Confirmation of Inhibitors Targeting the Menin-MLL Interaction in MLL Related Leukemias: Competition With Fluorescein Labeled MLL-derived Peptide). Settings: Fluorescence polarization, fluorescein-MLL peptide displacement from menin.
Excerpt: qHTS Assay for Inhibitors Targeting the Menin-MLL Interaction in MLL Related Leukemias
NIH Chemical Genomics Center [NCGC]
NIH Molecular Libraries Probe Centers Network [MLPCN]
Assay Submitter (PI): Jolanta Grembecka, Tomasz Cierpicki, University of Virginia
Translocations of the MLL (Mixed Lineage Leukemia) gene are frequently found in human leukemias affecting both children and adults. Fusion of MLL to one of more than 60 genes results in generation of oncogenic proteins upregulating Hox genes, which are vital to blood cell development. Patients harboring fusion of the MLL gene suffer from aggressive leukemias and respond poorly to available therapies. All of the oncogenic fusion proteins have a preserved N-terminal fragment of MLL that has been identified to interact with menin. It has been recently discovered that association with menin is critical to the leukemogenic activity of the MLL fusion oncoproteins. Selective targeting of the menin-MLL interaction could provide an attractive therapeutic approach to develop novel drugs for MLL-related leukemias. Small molecules blocking the menin-MLL interaction should reverse the oncogenic potential of MLL fusion proteins.
We have developed and optimized a fluorescence polarization-based assay for the identification of Menin-MLL inhibitors. The assay was run employing two different MLL-derived peptides. The present assay uses a 12 amino acid peptide labeled with fluorescein at its N-terminus. This peptide consists of the menin high affinity binding motif from MLL and is potently bound by menin. Another peptide with a mutated sequence, labeled with Texas Red, was used in parallel as a less stringent screen for inhibitors.
The present assay was run to confirm the activity of hits from the primary screen.
The Menin protein, the MLL-wild type (w.t.) derived peptide (N-terminal 12 amino acids), the MLL-derived peptide labeled with Texas Red and the MLL-w.t. peptide labeled with Fluorescein were kindly supplied by laboratory of Dr. Jolanta Grembecka, University of Virginia. All protein and peptide solutions were stored in single use aliquots at -80C. The Eu3+ Cyrptate-conjugated mouse monoclonal antibody anti-6 Histidine (Eu3+-AB) and the Streptavidin-XL665 conjugate (XL665) were purchased from Cisbio International (Bedford, MA). All antibody and XL665 conjugate solution stocks were stored in single use aliquots at -20C. The Buffer components for all assays were purchased from Sigma-Aldrich (St. Louis, MO) and Invitrogen (Carlsbad, CA).
1. FP reaction buffer: 50 mM Tris-HCl pH 7.5, 50 mM NaCl, 1mM DTT.
Before use, 0.05% BSA is added.
2. Menin protein, MLL-w.t. labeled with fluorescein, MLL-mutant peptide labeled with texas red.
Stored in singe use aliquots at -80C.
3. MLL-w.t. unlabeled peptide as positive control: 10 uM final in FP buffer.
1. Prepare Menin at 200 nM, MLL-w.t.-fluorescein at 25 nM, and MLL-mutant-texas red at 50 nM mixture in FP buffer.
2. Prepare Menin at 200 nM, MLL-w.t.-fluorescein at 25 nM, MLL-mutant-texas red at 50 nM, and 10 uM MLL-w.t. unlabeled mixture in FP buffer.
3. Prepare MLL-w.t.-fluorescein at 25 nM and MLL-mutant-texas red at 50 nM mixture in FP buffer.
3. Dispense 4 ul per well of reagent in step 1 in columns 2, 4 - 48 in a black 1536 well plate, dispense 4 ul per well of reagents from steps 2 and 3 in columns 1 and 3 respectively. Incubate plate at ambient for 15 minutes.
4. Transfer 23 nl per well of compound to plate and incubate at ambient for 1 hr.
5. Read fluorescence polarization for each label using the PerkinElmer Envision.
Envision protocol for fluorescein: FITC FP Dual Enh Mirror, Excitation filter 480, Emission filter (1) P-pol 535, Emission filter (2) S-pol 535
Envision protocol for texas red: FP Dual Enh Mirror, Excitation filter 555, Emission filter (1) P-pol 632, Emission filter (2) S-pol 632
Potency means the concentration at half of the fitted maximal effect.

Histone-lysine N-methyltransferase 2A (Homo sapiens), sequence (Q03164 whole entry, looked up): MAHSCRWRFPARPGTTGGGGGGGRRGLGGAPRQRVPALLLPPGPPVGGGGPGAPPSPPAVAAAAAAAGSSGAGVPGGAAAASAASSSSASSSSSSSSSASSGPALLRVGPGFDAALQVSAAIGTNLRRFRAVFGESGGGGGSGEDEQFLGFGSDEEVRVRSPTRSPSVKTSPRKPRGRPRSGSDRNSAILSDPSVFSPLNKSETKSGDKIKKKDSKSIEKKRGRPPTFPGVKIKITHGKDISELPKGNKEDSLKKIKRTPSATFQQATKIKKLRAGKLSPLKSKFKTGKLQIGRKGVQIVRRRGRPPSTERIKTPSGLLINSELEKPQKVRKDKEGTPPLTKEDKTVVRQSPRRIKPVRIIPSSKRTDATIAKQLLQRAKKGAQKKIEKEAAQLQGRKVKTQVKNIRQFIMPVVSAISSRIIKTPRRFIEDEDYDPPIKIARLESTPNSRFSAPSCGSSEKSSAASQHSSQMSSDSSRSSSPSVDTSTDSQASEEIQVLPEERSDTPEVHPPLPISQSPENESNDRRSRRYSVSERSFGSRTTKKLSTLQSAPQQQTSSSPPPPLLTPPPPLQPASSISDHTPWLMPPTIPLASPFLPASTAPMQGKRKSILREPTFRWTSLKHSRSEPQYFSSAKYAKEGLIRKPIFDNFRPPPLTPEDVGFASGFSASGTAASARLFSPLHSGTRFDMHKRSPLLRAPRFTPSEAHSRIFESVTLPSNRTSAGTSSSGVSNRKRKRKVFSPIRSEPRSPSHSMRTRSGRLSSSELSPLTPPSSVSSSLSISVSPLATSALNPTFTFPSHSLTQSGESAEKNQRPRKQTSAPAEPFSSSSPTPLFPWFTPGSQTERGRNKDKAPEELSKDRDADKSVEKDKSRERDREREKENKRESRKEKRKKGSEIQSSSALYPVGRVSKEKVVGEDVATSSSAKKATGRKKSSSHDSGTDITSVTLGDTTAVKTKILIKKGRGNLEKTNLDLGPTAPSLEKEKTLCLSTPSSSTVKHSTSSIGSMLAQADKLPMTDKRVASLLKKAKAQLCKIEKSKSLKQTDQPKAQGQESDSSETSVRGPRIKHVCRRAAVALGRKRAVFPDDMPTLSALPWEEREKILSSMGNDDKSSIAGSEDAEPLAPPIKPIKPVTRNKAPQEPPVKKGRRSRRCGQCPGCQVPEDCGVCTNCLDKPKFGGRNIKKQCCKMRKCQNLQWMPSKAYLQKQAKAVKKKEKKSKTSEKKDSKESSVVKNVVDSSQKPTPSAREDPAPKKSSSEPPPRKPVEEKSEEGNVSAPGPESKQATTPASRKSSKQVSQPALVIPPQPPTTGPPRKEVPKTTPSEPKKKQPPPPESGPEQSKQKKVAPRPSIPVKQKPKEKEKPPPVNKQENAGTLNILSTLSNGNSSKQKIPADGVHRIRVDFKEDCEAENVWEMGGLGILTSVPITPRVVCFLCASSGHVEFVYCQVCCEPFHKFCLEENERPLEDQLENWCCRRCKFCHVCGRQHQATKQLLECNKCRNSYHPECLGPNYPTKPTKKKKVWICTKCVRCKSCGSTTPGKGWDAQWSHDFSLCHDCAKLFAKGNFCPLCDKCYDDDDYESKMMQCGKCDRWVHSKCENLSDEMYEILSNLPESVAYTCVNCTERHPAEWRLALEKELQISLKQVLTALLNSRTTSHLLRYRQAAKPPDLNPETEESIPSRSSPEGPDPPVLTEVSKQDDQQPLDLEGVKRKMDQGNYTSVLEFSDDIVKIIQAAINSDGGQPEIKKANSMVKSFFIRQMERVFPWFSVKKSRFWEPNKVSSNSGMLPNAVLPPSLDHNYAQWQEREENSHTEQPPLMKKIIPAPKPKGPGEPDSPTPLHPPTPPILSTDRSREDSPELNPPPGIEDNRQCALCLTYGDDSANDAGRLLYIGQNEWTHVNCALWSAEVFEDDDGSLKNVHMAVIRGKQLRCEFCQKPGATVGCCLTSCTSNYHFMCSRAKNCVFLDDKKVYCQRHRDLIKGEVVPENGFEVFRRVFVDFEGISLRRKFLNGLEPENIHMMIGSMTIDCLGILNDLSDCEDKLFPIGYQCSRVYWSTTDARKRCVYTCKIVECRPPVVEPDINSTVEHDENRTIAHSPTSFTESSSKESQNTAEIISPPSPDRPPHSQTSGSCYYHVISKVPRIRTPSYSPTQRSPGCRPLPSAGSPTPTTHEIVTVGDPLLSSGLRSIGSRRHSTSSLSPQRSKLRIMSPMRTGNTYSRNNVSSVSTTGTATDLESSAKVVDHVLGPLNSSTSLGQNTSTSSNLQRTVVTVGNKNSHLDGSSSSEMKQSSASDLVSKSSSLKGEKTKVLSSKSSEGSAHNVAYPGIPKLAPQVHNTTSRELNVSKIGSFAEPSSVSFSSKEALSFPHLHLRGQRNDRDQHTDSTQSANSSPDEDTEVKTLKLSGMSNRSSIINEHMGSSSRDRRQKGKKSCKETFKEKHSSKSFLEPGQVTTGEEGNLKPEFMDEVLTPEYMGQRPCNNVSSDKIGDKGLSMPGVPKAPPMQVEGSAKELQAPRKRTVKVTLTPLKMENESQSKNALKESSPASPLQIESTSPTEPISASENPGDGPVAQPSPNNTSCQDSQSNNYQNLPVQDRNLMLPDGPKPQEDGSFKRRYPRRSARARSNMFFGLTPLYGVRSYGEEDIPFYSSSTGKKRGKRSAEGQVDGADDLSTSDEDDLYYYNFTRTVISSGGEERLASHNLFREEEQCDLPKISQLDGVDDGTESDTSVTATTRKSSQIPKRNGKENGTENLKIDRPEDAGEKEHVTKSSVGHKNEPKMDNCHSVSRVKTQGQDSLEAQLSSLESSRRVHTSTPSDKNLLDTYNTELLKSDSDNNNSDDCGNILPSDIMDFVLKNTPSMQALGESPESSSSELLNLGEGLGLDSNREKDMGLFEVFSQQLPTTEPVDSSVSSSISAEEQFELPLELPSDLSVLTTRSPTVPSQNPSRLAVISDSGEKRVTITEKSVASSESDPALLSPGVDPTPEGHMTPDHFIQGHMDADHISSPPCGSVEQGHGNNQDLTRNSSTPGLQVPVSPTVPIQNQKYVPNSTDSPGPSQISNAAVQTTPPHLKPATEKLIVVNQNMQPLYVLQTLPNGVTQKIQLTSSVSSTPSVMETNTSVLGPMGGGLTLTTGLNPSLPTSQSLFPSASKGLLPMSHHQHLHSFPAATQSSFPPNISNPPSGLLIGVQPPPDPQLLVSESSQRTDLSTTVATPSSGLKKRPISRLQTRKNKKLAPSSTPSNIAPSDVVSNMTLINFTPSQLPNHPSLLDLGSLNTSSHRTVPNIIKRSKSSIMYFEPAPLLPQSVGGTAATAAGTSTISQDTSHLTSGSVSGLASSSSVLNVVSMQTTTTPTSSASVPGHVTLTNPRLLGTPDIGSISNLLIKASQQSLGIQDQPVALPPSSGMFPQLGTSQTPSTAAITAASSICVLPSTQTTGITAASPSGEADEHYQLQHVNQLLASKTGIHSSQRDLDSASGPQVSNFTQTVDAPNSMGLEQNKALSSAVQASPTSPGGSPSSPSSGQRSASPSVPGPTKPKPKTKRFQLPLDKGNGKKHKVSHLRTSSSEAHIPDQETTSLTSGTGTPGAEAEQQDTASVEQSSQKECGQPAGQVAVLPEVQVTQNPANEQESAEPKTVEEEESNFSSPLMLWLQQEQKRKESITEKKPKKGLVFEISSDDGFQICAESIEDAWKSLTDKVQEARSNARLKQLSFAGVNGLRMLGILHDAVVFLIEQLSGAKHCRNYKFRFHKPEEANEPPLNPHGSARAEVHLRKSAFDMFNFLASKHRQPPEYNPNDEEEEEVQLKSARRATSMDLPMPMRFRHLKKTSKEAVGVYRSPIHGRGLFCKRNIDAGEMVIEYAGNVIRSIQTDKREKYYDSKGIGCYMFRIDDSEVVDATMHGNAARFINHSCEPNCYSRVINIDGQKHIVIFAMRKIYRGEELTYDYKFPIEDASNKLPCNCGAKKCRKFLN

Potency, active:
CC(=O)NC1C(=O)N(CCN2CCOCC2)c2ccc(C)cc21 (configuration not stated) 79.6 µM
Cc1sc2ncnc(NC3CCN(Cc4ccccc4)CC3)c2c1C 63.1 µM
NC(=NCCCCCCN=C(N)/N=C(\N)Nc1ccc(Cl)cc1)/N=C(\N)Nc1ccc(Cl)cc1 141 µM
CCOc1cc(CNCCc2ccc(S(N)(=O)=O)cc2)ccc1OCc1ccccc1 126 µM
c1cc(CN2CCCNCCNCCCNCC2)ccc1CN1CCCNCCNCCCNCC1 31.6 µM
COc1ccccc1NS(=O)(=O)c1cc(N2Cc3ccccc3C2=N)ccc1N1CCOCC1 71 µM
CCCC(c1nnnn1Cc1ccco1)N1CCN(C2CCCC2)CC1 (configuration not stated) 126 µM
N=C1c2ccccc2CN1c1ccc(N2CCOCC2)c(S(=O)(=O)Nc2ccc(Cl)cc2)c1 71 µM
CCC(c1nnnn1Cc1ccc(F)cc1)N1CCN(C2CCCCC2)CC1 (configuration not stated) 126 µM
CCCC[n+]1c2ccccc2cc2ccccc21 63.2 µM
CNC[C@H](CC1CCCCC1)NC[C@H](Cc1ccccc1)NCCC12CC3CC(CC(C3)C1)C2 79.4 µM
CCc1cc2c(N3CCN(C(=O)c4ccco4)CC3)ncnc2s1 63.1 µM
CC1(C)CN=C(N2CCN(c3ncnc4sc5c(c34)CCCC5)CC2)S1 22.4 µM
O=C(C[N+]12CC[N+](CC(=O)c3ccc(F)cc3)(CC1)CC2)c1ccc(F)cc1 79.4 µM
CCC[n+]1c2ccccc2cc2ccccc21 63.2 µM
CCC(C)CCCCC(=O)N[C@@H](CCN)C(=O)N[C@H](C(=O)N[C@@H](CCN)C(=O)N[C@H]1CCNC(=O)C([C@@H](C)O)NC(=O)[C@@H](CCN)NC(=O)[C@H](CCN)NC(=O)[C@H](CC(C)C)NC(=O)[C@@H](CC(C)C)NC(=O)[C@H](CCN)NC1=O)[C@@H](C)O (stereo partly drawn) ({Octanoyl(6-Me)}-[Dab]T[Dab][Dab][Dab][dL]L[Dab][dDab][ξThr(3R)]; lactam 4-C) 12.6 µM
Cc1cc2c(N)cccc2nn1 141 µM
CCC(C)CCCCC(=O)NC(CCN)C(=O)NC(C(=O)NC(CCN)C(=O)NC1CCNC(=O)C(C(C)O)NC(=O)C(CCN)NC(=O)C(CCN)NC(=O)C(CC(C)C)NC(=O)C(Cc2ccccc2)NC(=O)C(CCN)NC1=O)C(C)O (configuration not stated) ({Octanoyl(6-Me)}-[Dab]T[Dab][Dab][Dab]FL[Dab][Dab]T; lactam 4-C; configuration not given here) 10 µM
COc1ccc(Cn2nnnc2C(c2ccc3ncccc3c2)N2CCN(C3CCCCC3)CC2)cc1 (configuration not stated) 200 µM
COC(=O)[C@H](C)NC(=O)c1cc2c(cn1)[nH]c1ccccc12 50.2 µM
C[C@H](NC(=O)c1cc2c(cn1)[nH]c1ccccc12)C(=O)O 71 µM
NC(=O)[C@@H]1CCCNc2c(I)cc([N+](=O)[O-])cc2C(=O)N[C@@H](CCCN=C(N)N)C(=O)N[C@@H](CCCN=C(N)N)C(=O)N1 251 µM
